PubChem BioAssay (NCATS)
Inconclusive results are not listed. Calls of active or inactive are those of the source. The call rests on the fitted dose curve; in most records, active means well fitted inhibition curve with a large enough effect; inconclusive means small, poorly fitted or top-dose-only effect; inactive means flat fitted curve, though single readings scatter.

Columns and labels:
Assay in all cases: qHTS profiling for inhibitors of Plasmodium falciparum proliferation (AID 504749); further: nearly all actives have a fitted effect of over 60% in size
Details in all cases: P. falciparum in erythrocytes, SYBR Green DNA, 72 h; series mostly up to 28.7 µM
CP252 = test system: CP252
Summary of the method: (§1)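 P. falciparum-infected erythrocytes (0.3% parasitemia, 2.5% hematocrit) incubated with compound 72 h at 37 C, 5% CO2. Parasite DNA detected by SYBR Green after lysis, overnight at room temperature; normalised to 0.29 uM artemisinin and DMSO.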

CP256 = test system: CP256
Summary of the method: as §1

CP260 = test system: CP260
Summary of the method: as §1

CP265 = test system: CP265
Summary of the method: as §1

CP266 = test system: CP266
Summary of the method: as §1

CP268 = test system: CP268
Summary of the method: as §1

CP269 = test system: CP269
Summary of the method: as §1

CP286 = test system: CP286
Summary of the method: as §1

CP291 = test system: CP291
Summary of the method: as §1

CP297 = test system: CP297
Summary of the method: as §1

CP305 = test system: CP305
Summary of the method: as §1

CP315 = test system: CP315
Summary of the method: as §1

CP325 = test system: CP325
Summary of the method: as §1

CP329 = test system: CP329
Summary of the method: as §1

CP335 = test system: CP335
Summary of the method: as §1

DIV14 = test system: DIV14
Summary of the method: as §1

DIV17 = test system: DIV17
Summary of the method: as §1

DIV30 = test system: DIV30
Summary of the method: as §1

Dd2 = test system: Dd2
Summary of the method: as §1

ECU = test system: ECU
Summary of the method: as §1

FAB9 = test system: FAB9
Summary of the method: as §1

GB4 = test system: GB4
Summary of the method: as §1

HB3 = test system: HB3
Summary of the method: as §1

ICS = test system: ICS
Summary of the method: as §1

N140 = test system: N140
Summary of the method: as §1

P93_24 = test system: P93_24
Summary of the method: as §1

P94_40 = test system: P94_40
Summary of the method: as §1

PAD = test system: PAD
Summary of the method: as §1

PC15 = test system: PC15
Summary of the method: as §1

PC49 = test system: PC49
Summary of the method: as §1

SC27B = test system: SC27B
Summary of the method: as §1

TAB109 = test system: TAB109
Summary of the method: as §1

TAB113 = test system: TAB113
Summary of the method: as §1

TAB165 = test system: TAB165
Summary of the method: as §1

Measured: Potency
Potency means the concentration at half of the fitted maximal effect.

CO[C@H]1/C=C/O[C@@]2(C)Oc3c(C)c(O)c4c(O)c(c(/C=N\N5CCN(C6CCCC6)CC5)c(O)c4c3C2=O)NC(=O)/C(C)=C\C=C\[C@H](C)[C@H](O)[C@@H](C)[C@@H](O)[C@@H](C)[C@H](OC(C)=O)[C@@H]1C
active: CP252 1410 nM | CP256 2820 nM | CP260 1000 nM | CP265 1260 nM | CP266 6010 nM | CP268 3790 nM | CP269 3380 nM | CP286 2240 nM | CP291 4260 nM | CP297 1690 nM | CP305 4780 nM | CP315 4780 nM | CP325 4780 nM | CP329 4780 nM | CP335 1350 nM | DIV14 675 nM | DIV17 601 nM | DIV30 849 nM | Dd2 447 nM | ECU 199 nM | FAB9 10000 nM | GB4 1070 nM | HB3 794 nM | ICS 112 nM | N140 141 nM | P93_24 355 nM | P94_40 224 nM | PAD 199 nM | PC15 794 nM | PC49 708 nM | SC27B 251 nM | TAB109 1260 nM | TAB113 282 nM | TAB165 158 nM
